From PubChem
This is a sample that favours compounds with a hit; in the whole collection about 2.1% have one here.
Gli-Sufu antag = Gli-Sufu pathway antagonism; Sufu-KO-LIGHT fibroblasts, Gli luciferase reporter luminescence; inhibition, % at 5 µM; 340,000 tested, 0.74% active;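 active = inhibition above about 55%, limit read from the data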;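 also: 0% = DMSO-treated cells and 100% = wells with medium but no cells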
NR2F2 inh = blocks human COUP-TFII nuclear receptor; 370,000 tested, 0.7% active; inhibition, % at 8.6 µM; HEK293T NGFI-A luciferase reporter, luminescence; P24468; AID 686940;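 active = inhibition above a per-plate cutoff, mean inhibition of test wells between control levels plus 3 SD, cut at about 38% in these data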;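 also: cells cotransfected with COUP-TFII expression vector driving the NGFI-A reporter; 0% = median of COUP-TF2 test wells and 100% = reporter-only cells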
HIV Env fusion = blocks HIV Env-driven cell-cell fusion | HeLa-JRFL Env/CEM21 cell fusion, luciferase | inhibition, % at 12.3 µM | 360,000 tested, 1.1% active | AID 651610;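 active = mean replicate inhibition score of at least 50 and every replicate individually at or above 50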;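 also: 0% = plate neutral controls and 100% = maraviroc near 300 nM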
aDG glyco up = alpha-DG glycosylation activation | Pro5-aDG cells, alpha-DG glycosylation AlphaScreen (IIH6); 0% Pro5, 100% B10-LARGE cell signal | activation, % at 10 µM | 360,000 tested, 0.22% active | AID 624168;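 active = activation of at least 8% versus controls, or a plate z-score of at least 8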;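 also: Pro5 are CHO cells carrying HIG-tagged alpha-DG that lacks glycosylation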
GalR3 antag = blocks the human galanin receptor 3 | O60755 | AID 651719 | inhibition, % at 3 µM | HEK293 GalR3-CNG cAMP membrane potential fluorescence; galR3 body fused to GalR1 C-terminus | 360,000 tested, 0.44% active;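 active = inhibition above the screen-wide average plus 3 SD, cut at about 13% in these data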;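 also: forskolin and galanin both at EC90 stimulate the cells; cAMP rise reported by CNG channel membrane potential dye signal; 0% = forskolin plus galanin with DMSO and 100% = forskolin alone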
Target sequence (O60755 1-299 limits assumed): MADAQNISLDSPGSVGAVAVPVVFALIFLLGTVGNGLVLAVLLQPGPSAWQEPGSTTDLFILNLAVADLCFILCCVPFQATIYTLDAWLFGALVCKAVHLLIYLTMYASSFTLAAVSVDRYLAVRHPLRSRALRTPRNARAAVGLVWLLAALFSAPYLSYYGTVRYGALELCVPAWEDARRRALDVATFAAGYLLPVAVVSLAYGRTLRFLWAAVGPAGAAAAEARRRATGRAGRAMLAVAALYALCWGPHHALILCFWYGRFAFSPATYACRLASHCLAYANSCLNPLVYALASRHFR
GalR3 conf = confirmation of human galanin receptor 3 antagonists; inhibition, % at 3 µM; AID 652245; shares compounds with GalR3 antag; 1,600 tested, 59% active; HEK293 GalR3 CNG cAMP biosensor, membrane potential fluorescence; galR3 fused to GalR1 carboxy tail; challenged with forskolin and galanin at EC90;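 active = inhibition above the primary screen's cutoff, the mean inhibition of all screened compounds plus 3 SD, cut at about 13% in these data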;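 also: 0% = forskolin plus galanin and 100% = forskolin alone with DMSO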
HEK-CNG parental = counter-screen for GalR3 antagonists: nonspecific agonists in parental HEK-CNG cells; shares compounds with GalR3 antag; activation, % at 3 µM; HEK293-CNG parental cells, cAMP membrane potential fluorescence; normalised: DMSO wells 0%, forskolin wells 100%; 1,600 tested, 10% active; in the data active = activation above about 1.3%
* = called active by the depositor; ? = inconclusive; / = no result shown; [ ] = remark or other dose.

SMILES	Gli-Sufu antag	NR2F2 inh	HIV Env fusion	aDG glyco up	GalR3 antag	GalR3 conf	HEK-CNG parental
Cc1ccc2[nH]c3c(c2c1)CN(C(=O)CN1CCN(c2cccc(C)c2C)CC1)CC3	7.2	24.2	/	1.4	-0.9	/	/
COC(=O)CCCN=C1SCCN1Cc1ccccc1	-2.4	-23.5	-0.6	0.0	15.0*	8.1	0.2
Cc1ccc(CNC(=O)[C@H]2O[C@@H](n3cnc4c(N)ncnc43)[C@H](O)[C@@H]2O)o1	/	-44.1	-16.5	-0.2	81.2*	78.0*	0.1
O=C1c2cccnc2C(=O)N1CO	4.2	0.8	/	0.0	-2.3	/	/
COc1ccc(N2C(=O)CC(NCc3ccc(F)cc3)C2=O)cc1 (configuration not stated)	-6.5	-21.9	/	0.1	14.6*	14.5*	0.0
C[N+](C)(C)C/C=C1/COCO1	3.7	-6.0	/	-0.4	19.5*	13.4*	0.3
C[C@@H]1CN([C@H](C)CO)C(=O)c2cc(NC(=O)c3ccncc3)ccc2O[C@H]1CN(C)Cc1ccc2c(c1)OCO2	/	/	-3.2[16.7 µM]	/	/	/	/
COc1cccc(S(=O)(=O)N[C@H]2CC[C@H](CCN)O[C@@H]2CO)c1	/	/	-14.6[16.7 µM]	/	/	/	/
CCOC(=O)c1cc[n+](CC(=O)c2ccc(F)cc2)cc1	-2.9	-0.3	-8.4	0.0	14.6*	3.0	0.1
COc1cccc(C#Cc2cnc3c(c2)C(=O)N([C@H](C)CO)C[C@H](C)[C@@H](CN(C)C(=O)C2CCOCC2)O3)c1	/	/	-1.4[16.7 µM]	/	/	/	/
CC(C)NC(=O)N(C)C[C@@H]1Oc2ccc(NS(C)(=O)=O)cc2C(=O)N([C@H](C)CO)C[C@H]1C	/	/	24.0[16.7 µM]	/	/	/	/
C[C@H](CO)N1C[C@H](C)[C@H](CN(C)C)OCCCC[C@H](C)Oc2ccc(NS(=O)(=O)c3ccc(F)cc3)cc2C1=O	/	/	0.9[16.7 µM]	/	/	/	/
Cc1cc(Cl)c(S(=O)(=O)N2CCN(c3ccc(F)cc3)CC2)cc1OCC(=O)NC1CCCCC1	58.2*	10.5	?	2.9	97.4*	110.5*	-1.0
O=C1N=c2ccccc2=C1c1sc(=S)n(-c2ccc(O)cc2)c1O	1.0	-8.3	9.3	0.1	13.5*	6.9	-2.0
C[C@@H]1CN([C@H](C)CO)C(=O)c2cc(NC(=O)Cc3ccccc3)ccc2O[C@@H]1CN(C)S(C)(=O)=O	/	/	0.7[16.7 µM]	/	/	/	/
Cc1[nH]c2ccc(C(=O)NCCCN3CCN(C)CC3)cc2c1C	-39.6	13.2	3.5	0.2	14.5*	-3.8	0.4
O=C(NC1CCCCN(Cc2ccc(Cl)cc2)C1=O)c1ccccc1 (configuration not stated)	/	-39.6	/	/	/	/	/
CS(=O)(=O)c1nc(-c2ccc(F)cc2)cc(C(F)(F)F)n1	-2.4	-57.9	-14.9	-0.5	25.7*	24.9*	0.8
COc1ccc(N2C(=O)C3CCCN3C2c2cccc(OC)c2OC)cc1 (configuration not stated)	7.6	-14.9	-1.9	0.1	4.3	/	/
C[C@@H]1CCCCO[C@@H](CN(C)C(=O)C2CCCCC2)[C@H](C)CN([C@@H](C)CO)C(=O)c2cc(NS(=O)(=O)c3ccc(Cl)cc3)ccc2O1	/	/	-26.3[16.7 µM]	/	/	/	/
CC(C)CC1NC(=O)N(Cc2nc3ccccc3s2)C1=O (configuration not stated)	-14.9	-16.7	-48.3	0.1	18.6*	-0.7	-0.1
CC(Oc1ccc(Cl)cc1)/C(N)=N/O (configuration not stated)	-6.4	-5.6	-7.7	-0.1	15.6*	5.5	-0.4
Cc1ccc(S(=O)(=O)N(C)C[C@H]2OCCCC[C@H](C)Oc3ccc(NS(=O)(=O)c4cn(C)cn4)cc3C(=O)N([C@H](C)CO)C[C@H]2C)cc1	/	/	5.8[16.7 µM]	/	/	/	/
N=c1n(CCN2CCCCC2)c2ccccc2n1CC(O)c1ccc(Cl)c(Cl)c1 (configuration not stated)	6.8	0.6	13.6	0.0	-3.7	/	/
Clc1ccccc1OCCn1cnc2ccccc21	-25.9	-31.8	-85.7	0.4	-6.2	/	/
